An excerpt weighted towards active compounds, which were near 31% of everything screened.
CYP2C19 inhib – blocks human cytochrome P450 2C19 | P33261 | 96,000 compounds, 21% hits | inhibition, % at 5 µM | CYP2C19 Supersomes, luciferin-H EGE luminescence, 30 min | AID 778;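 active = CYP2C19 inhibition above a set limit at 5 µM in the primary screen, cut at about 50% in these data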
Target sequence (P33261 whole entry, looked up): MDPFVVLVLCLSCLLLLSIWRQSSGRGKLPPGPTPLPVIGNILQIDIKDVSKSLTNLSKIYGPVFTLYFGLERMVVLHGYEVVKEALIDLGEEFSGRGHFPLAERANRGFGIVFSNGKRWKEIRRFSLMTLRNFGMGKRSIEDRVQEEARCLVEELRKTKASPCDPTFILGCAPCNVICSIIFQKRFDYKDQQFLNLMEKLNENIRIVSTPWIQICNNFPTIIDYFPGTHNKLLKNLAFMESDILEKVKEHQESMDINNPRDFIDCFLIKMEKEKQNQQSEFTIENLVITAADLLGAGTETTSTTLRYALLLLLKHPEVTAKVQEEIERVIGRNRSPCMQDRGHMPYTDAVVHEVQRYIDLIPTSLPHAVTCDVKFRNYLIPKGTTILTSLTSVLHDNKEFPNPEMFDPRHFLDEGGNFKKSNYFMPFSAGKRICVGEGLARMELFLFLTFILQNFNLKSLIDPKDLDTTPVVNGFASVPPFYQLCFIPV
CYP2C19 activ – cytochrome P450 2C19 (human) activation; AID 1025; activation factor at 5 µM; recombinant CYP2C19, luciferin-H EGE luminescence; active compounds read high; 0 = fully inhibited enzyme, 1 = untreated enzyme; 96,000 tested, under 10 active; P33261;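 active = activation factor of at least 2 at 5 µM in the primary screen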
CYP2C9 act – activators of human CYP2C9; P11712; recombinant CYP2C9, luciferin-H conversion, luminescence; active compounds read high; factor 1 = untreated enzyme, 0 = blocked; activation factor at 5 µM; 96,000 compounds, 1.4% hits; AID 1024;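 active = activation factor of 2 or more for CYP2C9 at a 5 µM dose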
CYP2C9 inhib – human CYP2C9 inhibition | CYP2C9 Supersomes, luciferin-H conversion, luminescence | 96,000 compounds, 20% hits | AID 777 | inhibition, % at 5 µM;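 active = blocking of liver enzyme CYP2C9 beyond about 50% at 5 µM, limit read from the data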
PLAP act – human PLAP activation | activation fold at 20 µM | purified PLAP enzyme, luminescent substrate read-out; active compounds read high | 96,000 compounds, 1.2% hits | P05187; in the data active = activation fold above about 2
Large screens that a line does not name were inactive.

COc1ccc(Cl)cc1NC(=O)C(C)Sc1n[nH]c(N)n1 (configuration not stated)	CYP2C9 act 2.3
COc1ccc(CNC(=O)c2ccc(NC(=O)C3CCCO3)cc2)cc1 (configuration not stated)	none
COc1ccccc1NC(=O)C(CC(C)C)NC(=O)C1CCCCC1 (configuration not stated)	CYP2C19 inhib 51
COc1ccc(Nc2nc(-c3cccs3)cs2)cc1	none
CCC(NC(=O)N(Cc1ccccc1)Cc1ccc2c(c1)OCO2)(C(F)(F)F)C(F)(F)F	CYP2C19 inhib 100, CYP2C9 inhib 94
CC(=N\O)/C(CN(C)C)=N/O	none
O=C(Nc1nccs1)C(NS(=O)(=O)c1ccc(Br)s1)c1ccccc1 (configuration not stated)	CYP2C9 inhib 62
O=S(=O)(Nc1cccnc1)c1cccc(C(F)(F)F)c1	none
CCCCCC(=O)N1CC2(C)CN(C(=O)CCCCC)CC(C)(C1)C2=O	none
CCNc1nc(N)nc(Oc2ccc(OCCOc3ccc(Cl)cc3Cl)nn2)n1	CYP2C19 inhib 94.0, CYP2C9 inhib 80.4
CCOC(=O)N1CCN(C(=O)CN(c2cccc(OC)c2)S(C)(=O)=O)CC1	none
O=C(Nc1ccccc1[N+](=O)[O-])C1=C(O)CCn2c1nc1ccccc12	none
CCc1nc(N2CCN(C(=O)c3ccccc3)CC2)c(C#N)c2c1COC(C)(C)C2	CYP2C19 inhib 75, CYP2C9 inhib 77
Brc1ccc(Oc2ncc(CN3CCOCC3)s2)cc1	CYP2C19 inhib 80.2
CC(=O)Oc1ccc2c(c1)C(=O)c1ccccc1CO2	CYP2C19 inhib 68
C=CCn1c(CCNC(=O)c2ccc(Cl)c(Cl)c2)nnc1SCCOc1ccc(OC)cc1	CYP2C9 inhib 60.1
C/C(=N\NC(=O)c1ccc(Br)cc1)c1ccccc1	CYP2C19 inhib 61
COc1ccc(C(=O)c2ccc(OC)c(N)c2)cc1N	CYP2C9 act 2.6
C=CCN=C(NC#N)SCC(=O)NC(C)(C)C	none
Cc1ccc2ccc(C(Nc3ccccn3)c3ccccc3)c(O)c2n1 (configuration not stated)	CYP2C19 inhib 75.0, CYP2C9 inhib 94.1
O=C(OC(C(=O)NC1CCCC1)c1ccccn1)c1cccs1 (configuration not stated)	none
CCOCCSc1nc2c(c(=O)[nH]c(=O)n2C)n1CCCc1ccccc1	none
CC1CC(NC(=O)C2(C)CC2(Cl)Cl)CC(C)(C)C1 (configuration not stated)	none
CN1CCc2c(C#N)c(N3CCCCC3)nc(NCc3ccccc3)c2C1	CYP2C9 inhib 74.1
Brc1ccc2nc(CSc3ncn[nH]3)cn2c1	CYP2C19 inhib 52, PLAP act 2.8
O=C(CSc1ncn[nH]1)c1ccc2c(c1)OCO2	none
Cc1nc([N+](=O)[O-])c(Br)n1CC(=O)c1ccccc1	CYP2C19 inhib 51.1
CN1CCN(C(=O)c2cc3nc(-c4ccccc4)cc(-c4ccccc4)n3n2)CC1	none
Cn1c(=O)cc(SCC(=O)NCc2ccco2)c2ccccc21	none
CC1(C)Oc2ccc(C(=O)N3CCc4ccccc43)cc2N(CC(=O)N2CCCC2)C1=O	none
O=c1c2c3c(sc2ncn1Cc1ccc(F)cc1)CCC3	CYP2C19 inhib 80.6, CYP2C9 inhib 78.2
c1ccc2c(c1)NC1(CCCC1)n1c-2nc2ccccc21	none
CC(=O)Nc1ccc(S(=O)(=O)NCCSCc2ccco2)cc1	CYP2C19 inhib 60.0, CYP2C9 inhib 65.5
O=C1c2ccccc2-c2onc3ccc(NCc4ccco4)c1c23	CYP2C19 inhib 55, CYP2C9 inhib 88
O=C(Nc1ccc2c(c1)OC1(CCCC1)O2)C1CC1	CYP2C19 inhib 88.2, CYP2C9 inhib 63.9
O=C(Nc1ccccc1-c1ccccc1)c1ccc(Br)o1	none
O=C(Cn1nc(C(=O)O)c2ccccc2c1=O)NCC1CCCO1 (configuration not stated)	none
Cc1ccccc1CN1CCN(CC(=O)NCc2ccccc2)C1=O	none
C=C1C(C(=O)N2CCOCC2)C1C(=O)N1CCOCC1 (configuration not stated)	none
CCOC(=O)c1sc(/N=C/c2c(C)[nH]n(-c3ccccc3)c2=O)c(C#N)c1C	none
CCC(=O)c1ccc(OCC(=O)Nc2nn3cnnc3s2)cc1	CYP2C9 inhib 84
CC(=O)OC(C(=O)NC1CCCCC1)c1ccc(Cl)cc1 (configuration not stated)	none
CC(C)(C)c1cccc(Oc2nn[nH]n2)c1	CYP2C19 inhib 72
